Source: PubChem BioAssay
Hits are enriched below; roughly 8% of the tested compounds scored in any of these assays.
HT1080 IDH1KD tx – kills HT-1080 cells with IDH1 knockdown; HT-1080 IDH1 knockdown viability, ATP luminescence, 48 h; Potency, µM (series often up to 46.1 µM), for the others: at the top dose activity, negative = toxicity, most hits filed as cytotoxic; 2% of 360,000 active; AID 686971;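 further: 0% = DMSO wells and -100% = cell-free medium wells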
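Assay cells: HT-1080 with IDH1 knockdown, 750 per well, RPMI/5% FBS. Exposure: 48 h at 37 °C following 2 h pre-incubation. Read: CellTiter-Glo luminescence; fitted concentration-response, curve class assigned.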
MCF10A rereplic – inducers of DNA re-replication in MCF 10A breast cells; MCF 10A DNA re-replication, Hoechst nuclear intensity, 48 h; Potency, µM (doses to about 46.1 µM), inactives show top-dose activity, positive = re-replication, hits mostly activators; 2.9% of 350,000 active; AID 624296; further: % of control where 0% means no effect; nearly all actives have a fitted effect of over 50% in size
KB-3-1 cytotox – KB-3-1 parental cell cytotoxicity | AID 1347075 | KB-3-1 viability, CellTiter-Glo ATP luminescence, 72 h | 1.4% of 400,000 active | Potency, µM (titrated, usually from 46.1 µM), hits mostly cytotoxic; further: on the % scale 0 is the no-effect control and ±100 the full control effect; nearly all actives have a fitted effect of over 60% in size
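Viability of parental KB-3-1 cells, measured by CellTiter-Glo luminescence, followed a 72 h incubation at 37 °C with pinned compounds in phenol-red-free DMEM containing 10% FBS.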
SW480 rerep – induces DNA re-replication in SW480 colon adenocarcinoma cells; Potency, µM (highest dose often 46.1 µM), without a hit: at the top dose re-replication activation, hits mostly activators; SW480 DNA re-replication, Hoechst DNA content imaging, 48 h; 1.8% of 340,000 active; further: % of control where 0% means no effect; nearly all actives have a fitted effect of over 55% in size
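Hoechst fluorescence of nuclei (405 nm excitation, 500-530 nm emission) measured by plate-scanning imager after 48 hr compound exposure at 37 C; re-replication scored as increased number of nuclei with elevated intensity.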
HT1080-NT tox – kills 2HG-producing HT-1080-NT fibrosarcoma cells | AID 686970 | HT-1080-NT fibrosarcoma viability, CellTiter-Glo ATP luminescence, 48 h | Potency, µM (titrated, usually from 46.1 µM), inactives show at the top dose activity, negative = less viability, most hits filed as cytotoxic | 1.6% of 360,000 active;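 further: NT is the 2HG producing partner of a matched IDH1 knockdown line; 0% = DMSO-treated cells and -100% = media-only wells without cells; nearly all actives have a fitted effect of over 55% in size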
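HT-1080-NT fibrosarcoma cells (2HG-overproducing), 750 cells/well in RPMI with 5% FBS, dosed after 2 h and incubated 48 h at 37C. CellTiter-Glo luminescence normalized to DMSO and no-cell wells; concentration-response curves fitted and classed.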
KB-V1 cytotox – KB-V1 MDR subline cytotoxicity | AID 1347076 | KB-V1 MDR cells viability, CellTiter-Glo, 72 h | Potency, µM (titrated, usually from 46.1 µM), actives largely listed as cytotoxic | 3.4% of 400,000 active; further: on the % scale 0 is the no-effect control and ±100 the full control effect; nearly all actives have a fitted effect of over 60% in size
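KB-V1 cells (P-gp-expressing MDR subline of KB-3-1) in phenol-red-free DMEM with 10% FBS were exposed to library compounds over a concentration series for 72 h at 37 degrees C. Viability read by CellTiter-Glo luminescence; concentration-effect curves fitted after normalization.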
An asterisk follows results filed as active; i = inactive; u = inconclusive; x = no result given; [ ] = another dose, or the depositor's remark. The call rests on the fitted dose curve; in most records, active means well fitted curve in the direction sought with a large enough effect; inconclusive means small, poorly fitted or top-dose-only effect, or another doubt; inactive means no such curve, though single readings can be large; an effect the other way counts as inactive or inconclusive. Potency means the concentration at half of the fitted maximal effect.

SMILES	HT1080 IDH1KD tx	MCF10A rereplic	KB-3-1 cytotox	SW480 rerep	HT1080-NT tox	KB-V1 cytotox
Cc1ccc(NC(=O)C2CCN(S(=O)(=O)c3ccc4c(c3)NC(=O)C(C)S4)CC2)cc1C (configuration not stated)	-21%	1%	u	0%	u	i
COc1ccc(C)cc1NC(=O)CN1CCN(c2ccc(F)cc2)CC1	-1%	u	i	-16%	-2%	i
O=C(c1ccco1)N1CCN(C(=O)c2ccc(CS(=O)c3ccc(Cl)cc3)o2)CC1 (configuration not stated)	12%	-1%	i	-11%	24%	i
O=C(NCC1CCN(Cc2ccccc2F)CC1)Nc1ccc(F)c(Cl)c1	x	x	i	x	x	i
COC(=O)c1ccc(N2CCc3ccccc32)c([N+](=O)[O-])c1	16%	u	i	-6%	10%	i
C/C(=N\NC(=O)C(=O)Nc1cc(Cl)ccc1Cl)c1ccncc1	1%	16%	i	-3%	5%	i
COC(=O)c1ccc(N2CN=C(c3ccc(C)cc3)NC2=S)cc1	-2%	26µM*	i	-1%	-10%	i
COc1ccc(NC(=O)c2ccc(F)cc2)cc1S(=O)(=O)Nc1cc(C)ccc1Br	u	15µM*	u	u	u	4.6µM*
COc1cc(/C=N/Nc2nc(C)cc(=O)[nH]2)cc(OC)c1O	9%	-1%	i	3%	13%	i
Cc1cccc(C2c3[nH]c4ccccc4c3CCN2C(=O)c2ocnc2C)n1 (configuration not stated)	-15%	2%	i	-2%	-24%	i
COc1ccc(C(=O)Nc2ccccc2C(N)=O)cc1	-16%	1%	u	-9%	-3%	i
COC(=O)c1sccc1NC(=O)CN(C)NS(=O)(=O)c1ccc(F)cc1	-27%	u	i	13µM*	u	u
c1ccc2c(c1)c1ccccc1n1c(-c3ccc4c(c3)OCO4)nnc21	0%	-1%	u	-2%	0%	21µM*
CC(=O)OCCN(C)c1cc(SC(C)C)c2nonc2c1[N+](=O)[O-]	u	u	i	u	u	i
O=C(NNc1ccccc1)c1ccccc1	-18%	u	i	-3%	u	u
CC1(C)CC(=O)C(C=Nc2ccc(C(=O)c3ccccc3)cc2N=CC2=C(O)CC(C)(C)CC2=O)=C(O)C1	0%	5.8µM*	u	u	-5%	i
Cc1noc(NS(=O)(=O)c2ccc(NC(=O)C(Cl)(Cl)Cl)cc2)c1C	12%	6%	i	-34%	7%	i
COc1ccc(Nc2nc(C)nc3c2oc2ccccc23)c(OC)c1	29µM*	15µM*	i	u	18µM*	i
COc1ccc(CCCNC(=O)C2Cc3c(-c4ccccc4)ccnc3O2)cc1 (configuration not stated)	u	x	u	x	8.2µM*	u
Cn1c(N2CCN(C(=O)Nc3ccc(F)cc3)CC2)nc2ccccc21	19%	8%	i	0%	22%	18µM*
O=C1Nc2ccccc2-n2nnnc2C1N1CCN(c2ccccn2)CC1 (configuration not stated)	5%	x	i	x	4%	u
CCCN(CCC)CCNC(=O)c1cc2c(-c3ccc(Cl)cc3)nn(C)c2s1	-14%	u	16µM*	u	-18%	i
COc1cccc(CSc2nc3ccccc3cc2C=O)c1	21µM*	13µM*	u	1.3µM*	18µM*	u
O=C1C2C3C=CC(C4CC34)C2C(=O)N1CCc1ccccc1 (configuration not stated)	-2%	-42%	i	-98%	0%	18µM*
NC(=S)n1[nH]c(-c2ccc([N+](=O)[O-])cc2)c(N=Nc2cccc([N+](=O)[O-])c2)c1=O	0.82µM*	-14%	u	u	1.5µM*	u
SMILES	HT1080 IDH1KD tx	MCF10A rereplic	KB-3-1 cytotox	SW480 rerep	HT1080-NT tox	KB-V1 cytotox
CCOc1ccc(NC(=O)c2ccc(F)c(S(=O)(=O)N3CCN(c4ccccn4)CC3)c2)cc1	u	2%	i	2%	-18%	2.3µM*
COc1ccc(NC(=O)CN(C)C(=O)c2ccc3ccccc3c2)cc1	0%	-4%	i	4%	-9%	i
COc1cc2c(cc1NC(=O)CSc1nc3ccc(C)cc3[nH]1)oc1ccccc12	x	5.2µM*	x	14%	x	x
CCOc1cc(/C=C/c2ccc3cccc([N+](=O)[O-])c3n2)ccc1OCC(=O)N(C)C	-15%	28%	u	u	5%	18µM*
COc1cccc(-c2cc(C(F)(F)F)n3ncc(C(=O)O)c3n2)c1	20%	2%	i	-5%	17%	i
O=C(N/N=C/c1cccc2nccnc12)c1ccccc1O	-22%	u	u	15µM*	u	i
CCOc1ccc2nc(NCCNC(=O)c3cc(OC)c(OC)c(OC)c3)c(C#N)cc2c1	4%	23µM*	i	6.5µM*	-9%	i
CCCNC(=O)c1cn(CC)c2cc(N3CCN(C)CC3)c(F)cc2c1=O	9%	1%	i	-2%	7%	i
COc1ccccc1CN1CCNC(=O)C1CC(=O)NC1CCCCCC1 (configuration not stated)	1%	2%	i	0%	-9%	u
N=c1c2c(-c3ccccc3)c(-c3ccccc3)n(Cc3ccccc3)c2ncn1CCO	u	u	i	u	-22%	18µM*
CC(=O)n1c(=O)c2ccccc2c(=O)n1-c1ccccc1	20%	-15%	i	-4%	14%	i
CN1CCN(C(=O)CSc2nc(-c3ccco3)cc(C(F)(F)F)n2)CC1	5%	-1%	u	-12%	6%	i
CCn1c(SCC(=O)Nc2ccc(Cl)cc2)nc2nc3c(cc2c1=O)CCCC3	6%	14%	i	u	2%	0.52µM*
COc1ccc(CCNc2cc(C)nc3c(-c4ccccc4)c(C)nn23)cc1OC	-1%	19%	i	-34%	-1%	8.2µM*
O=C(Oc1cccc2cccnc12)c1cccc([N+](=O)[O-])c1	u	u	i	u	u	u
CN(CC(=O)Nc1ccccc1C(=O)N1CCCC1)S(=O)(=O)c1ccc(Cl)cc1	-1%	-1%	i	-2%	8%	7.3µM*
NC(=S)n1[nH]c(-c2ccc([N+](=O)[O-])cc2)c(N=Nc2ccc(O)cc2)c1=O	-17%	11%	i	-17%	1%	i
Oc1ccc(C[C@@H]2CNCCN2CCc2cc(C(F)(F)F)cc(C(F)(F)F)c2)cc1	-22%	u	i	14%	u	i
O=C(/C=C/c1ccc(Cl)cc1)Nc1ccc(CN2CCOCC2)cc1	2%	16%	u	u	u	i
